Measured values from PubChem BioAssay (NCATS).
Inconclusive results are not listed. Where a call stands in place of a potency, no number is given. Calls of active or inactive are those of the source. Calls come from the whole dose curve; as a rule, active = well fitted inhibition curve with a large enough effect; inconclusive = small, poorly fitted or top-dose-only effect; inactive = flat fitted curve, though single readings scatter.

Experiment: BET inhibitor-based combinations targeting novel dependencies in MECOM-rearranged (r) AML: AML-194 cell line (AID 2202237; note: nearly all actives have a fitted effect of over 40% in size)
Details: AML-194 (MECOM-r AML) viability, CellTiter-Glo, 48 h; series mostly up to 46 µM
How it was run: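 Luminescent ATP readout (CellTiter-Glo) after 48 hr drug exposure gives viability. Curves span 11 concentrations and are normalized to DMSO and empty wells. Activity is reported as area under the curve and its Z-transform within each cell line.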
Potency is the fitted concentration of half-maximal effect.

| Structure (SMILES) | Potency |
| --- | --- |
| NC(=O)c1ccc(I)c([N+](=O)[O-])c1 | inactive |
| c1coc(CNc2ncnc3nc[nH]c23)c1 | inactive |
| COc1cc([C@H]2Oc3cc([C@H]4Oc5cc(O)cc(O)c5C(=O)[C@@H]4O)ccc3O[C@@H]2CO)ccc1O | inactive |
| COc1ccc(-c2coc3cc(O)cc(O)c3c2=O)cc1 | inactive |
| CNC(=O)[C@H](Cc1ccccc1)NC(=O)[C@H](CC(C)C)[C@H](CSc1cccs1)C(=O)NO | inactive |
| CCC(C)(C)C(=O)O[C@H]1C[C@@H](C)C=C2C=C[C@H](C)[C@H](CC[C@@H]3C[C@@H](O)CC(=O)O3)[C@H]21 | inactive |
| CC(C)Oc1ccc2c(=O)c(-c3ccccc3)coc2c1 | inactive |
| CCCCOCCOc1nc(-c2ccc(C(=O)O)c(F)c2)sc1C | inactive |
| N[C@H](CSC(c1ccccc1)(c1ccccc1)c1ccccc1)C(=O)O | inactive |
| CC[C@@H]1C(=O)N(C)c2cnc(Nc3ccc(C(=O)NC4CCN(C)CC4)cc3OC)nc2N1C1CCCC1 | 332 nM (active) |
| CCOC(=O)O[C@]1(C(=O)OCCl)CC[C@H]2[C@@H]3CCC4=CC(=O)C=C[C@]4(C)[C@H]3[C@@H](O)C[C@@]21C | inactive |
| CCOc1cc(N)c(Cl)cc1C(=O)NCC1CN(Cc2ccc(F)cc2)CCO1 (stereo unspecified) | inactive |
| COc1ccc(C[C@@H](C)[C@@H](C)Cc2ccc(OC)c(OC)c2)cc1OC | inactive |
| CCN(c1ccccc1)c1cc(NC)[n+](C)c(C)n1 | inactive |
| NCc1c[nH]c(=S)n1[C@H]1CCc2c(F)cc(F)cc2C1 | inactive |
| COc1ccccc1C(=O)Nc1cc2c(cc1N1CCCCC1)n(C)c(=O)n2C | inactive |
